# Source: PubChem
# Compounds with a hit are over-represented: about 10% of the library has one in this group of screens.
# Luciferase inh – Firefly luciferase inhibition profiling of diverse chemical library using quantitative high-throughput screening. Luciferin 4-monooxygenase (Photinus pyralis), P08659. purified P. pyralis luciferase, luminescence, biochemical. Potency, µM (doses to about 115 µM), hits mostly inhibitors. actives 2.5% (n = 76,000); note: nearly all actives have a fitted effect of over 65% in size
#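 Cell-free enzyme assay, 10nM P. pyralis luciferase, luciferin and ATP each at 10uM. Inhibition profiled over a 6-point titration, read as luminescence.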
# NIH3T3 tox – Cytotoxic Profiling in NIH 3T3 Cell Line of Diverse Libraries Using Quantitative High-Throughput Screening; NIH 3T3 viability, CellTiter-Glo ATP luminescence, 48-72 h; Potency, µM (titrated, usually from 96.7 µM), without a hit: top-dose activity change, negative = cytotoxicity, hits mostly inhibitors; AID 1345082, 2018; actives 4.3% (n = 94,000); note: nearly all actives have a fitted effect of over 55% in size
#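 Luminescent ATP readout (CellTiter-Glo, 10 min RT) after 48 or 72 hr compound exposure of NIH 3T3 cells seeded at 400 cells/well in 1536-well format; quantitative HTS.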
# GPT2 inhibitor – Primary qHTS assay for inhibitors of Glutamate pyruvate transaminase 2 (GPT2); Alanine aminotransferase 2 (Homo sapiens), Q8TD30; Recombinant GPT2, coupled pyruvate oxidase/HRP Amplex Red fluorescence; Potency, µM (series often up to 57.7 µM), without a hit: top-dose activity change, negative = inhibition, most hits filed as inhibitors; actives 0.25% (n = 100,000); AID 1671188, 2021; note: nearly all actives have a fitted effect of over 60% in size
#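 Fluorescence read-out: pyruvate from GPT2 turnover coupled to pyruvate oxidase, HRP and Amplex Red (0.2mM ThPP, 0.2U/mL PO and HRP, 50uM Amplex final). Substrates 250uM a-KG, 2mM L-alanine; enzyme 10ng/uL; 30 min RT.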
# hNpr1 antagonist – Natriuretic polypeptide receptor (hNpr1) antagonism - Primary qHTS; Potency, µM (series often up to 46.3 µM), inactives show top-dose activity change, negative = inhibition, usual class: inhibitors; HEK293 hNpr1 GloSensor cGMP, ANP-stimulated luminescence; actives 1.6% (n = 76,000); AID 1347048, 2019; calls by dose curve; note: nearly all actives have a fitted effect of over 60% in size
#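 HEK293 cells stably expressing human Npr1 and cGMP GloSensor pGS-40F, loaded 2 h with 2% GloSensor reagent, given compound 30 min at room temperature. Luminescence read before and 20 min after 0.1 nM hNppA.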
# HEK293 tox – Cytotoxic Profiling in HEK 293 Cell Line of Diverse Libraries Using Quantitative High-Throughput Screening | HEK 293 viability, ATP luminescence (CellTiter-Glo), 48-72 h | Potency, µM (highest dose often 115 µM), without a hit: at the top dose activity change, negative = cytotoxicity, usual class: inhibitors | actives 6.6% (n = 94,000) | AID 1345083, 2018; note: nearly all actives have a fitted effect of over 60% in size
#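 Cells seeded first (HEK 293, 250 cells/well), then compound added by pintool. Incubation ran 48 or 72 hr at 37 degree Celsius. CellTiter-Glo was added and luminescence imaged after 10 min at room temperature.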
# An asterisk follows results filed as active; i = inactive; ? = inconclusive; · = not tested or not shown; [ ] = remark or other dose. Unless noted, calls come from the whole dose curve; as a rule, active = well fitted curve in the direction sought with a large enough effect; inconclusive = small, poorly fitted or top-dose-only effect, or another doubt; inactive = no such curve, though single readings can be large; an effect the other way counts as inactive or inconclusive. % is set by controls: 0 for no effect and ±100 for the full control effect; potency is the fitted concentration of half-maximal effect.
SMILES,Luciferase inh,NIH3T3 tox,GPT2 inhibitor,hNpr1 antagonist,HEK293 tox
CCc1nc2c(c(-c3ccc(Cl)cc3)n1)CN(Cc1ccc(F)cc1)CC2,i,22µM*,i,1%,45µM*
CCOC(=O)[C@@H]1CN(C(=O)NCc2ccccc2)[C@H]2c3ccccc3O[C@@H]12,·,?,·,·,-24%
O=C1NCc2ccccc2CC12CCCN(CCCc1ccccc1)C2 (stereo unspecified),·,?,i,·,?
COc1cccc(-c2cccc(C(=O)N3CCCC3C(=O)NCCc3ccccc3)c2)c1 (stereo unspecified),·,?,-6%,·,?
O=C(CCc1ccccc1)N1CC(Oc2ccccc2-c2nc(-c3ccccc3)no2)C1,·,35µM*,i,·,40µM*
CN1CCN(c2cc(=O)c3ccnc(-c4ccccc4O)c3o2)CC1,i,22µM*,2%[88.5 µM],-7%[70.6 µM],-5%[172 µM]
COc1ccccc1-c1ccc(CN2CCC(NC(=O)Cc3ccccc3)C2)cc1 (stereo unspecified),·,35µM*,·,·,40µM*
CC#CCn1cc2c3c(cccc31)[C@H](CC(C)C)N[C@H](C(=O)NCCOC)C2,i,?,?,-11%[70.6 µM],?
O=C(C1CCCN1C(=O)Nc1ccc(Cl)cc1)N1CCC(N2Cc3ccccc3C2=O)CC1 (stereo unspecified),·,?,i,·,-32%
COc1cccc(C(=O)NCC2CCCN(Cc3ccccn3)C2)c1OC (stereo unspecified),i,-17%,i,-3%,-10%
Cc1cccc(-c2noc([C@@H]3Cc4nc[nH]c4CN3C(=O)C3CCCCC3)n2)c1,56µM*,?,i,-1%[70.6 µM],?
CN(C)CCCOCC1(C)COc2ccc(C(=O)Nc3ccc(F)c(Cl)c3)cc2N1 (stereo unspecified),i,40µM*,-14%[88.5 µM],-13%[70.6 µM],63µM*
Cc1cc(C)c(CNC(=O)c2cc(-c3ccccc3F)cc3c2OCCN3C(C)C)c(=O)[nH]1,i,?,-12%,1%,?
COCCNC(=O)c1ccc2nnc(-c3cccnc3)n2c1,·,-7%[138 µM],i,·,-1%[172 µM]
O=C(NCCCc1ccccc1)c1n[nH]c2c1CN(C(=O)c1ccc(F)cc1F)CC2,i,?,-7%,2%,79µM*
CCc1nc2c(c(-c3ccc(Cl)cc3)n1)CCN(Cc1ccc(C#N)cc1)CC2,i,?,-10%,7%,40µM*
Cc1cn2nnc(C(=O)N3CCC(C(=O)Nc4cccc(C(C)C)c4)CC3)c2c(=O)[nH]1,i,i,i,0%,-6%
COc1cccc(CN2CC[C@H](c3nc4ccccc4[nH]3)C2)c1,i,-18%[138 µM],-2%[88.5 µM],3%[70.6 µM],?
COc1cccc(CC(=O)N2[C@@H]3CC[C@H]2CC(NC(=O)c2ccc(F)cc2)C3)c1 (stereo partly specified),i,-12%,i,-4%,-20%
O=C(c1ccc2ccccc2n1)N1CCC(n2cc(-c3nc(-c4ccccc4)no3)nn2)C1 (stereo unspecified),28µM*,?,-6%,?,?
COCCNC(=O)C1CCN(Cc2ccccc2-c2cccnc2)CC1,·,-1%[138 µM],-3%[88.5 µM],·,-17%[172 µM]
COc1ccc(-c2nn(-c3ccc(C)cc3C)c(OC(C)=O)c2-c2ccc(NC(C)=O)cc2)c(OC)c1,i,?,?,-13%,-30%
CC(C)NC(=O)c1ccc2oc(-c3ccccn3)nc2c1,·,-29%,i,·,?
O=c1cc(N2CCOCC2)oc2c(Nc3ccccc3)nccc12,i,40µM*,1%[88.5 µM],2%[70.6 µM],-14%[172 µM]
COc1ccc(CN[C@H]2[C@H](O)[C@H](O)C[C@@H]2c2ccc(C(F)(F)F)cc2)cc1,i,28µM*,i,-15%[70.6 µM],45µM*
